According to the supplement of paper PMC8728848:
The sample as a whole holds a higher share of the strongest signals than the screen did.

Assays:
Test in all cases: glycan array binding signal (z-score within array); higher = stronger binding
[1] = molecular target: Fuc(a1-3)[Gal(b1-4)]GlcNAc(b1-3)Gal(b1-3)[Fuc(a1-4)]GlcNAc; details: glycan notation: IUPAC condensed, linker removed
Outline: (§1)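 Negative Z-scores can be read as non-binding. The Z-score is calculated within each array and then averaged across arrays of one protein sequence at different concentrations or buffers and across linkers. Arrays, 3228 in all, were curated from the Consortium for Functional Glycomics database and kept only where the protein sequence was available.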

[2] = molecular target: Fuc(a1-3)[Gal(b1-4)]GlcNAc(b1-4)Gal(b1-4)[Fuc(a1-3)]GlcNAc(b1-4)Gal(b1-4)[Fuc(a1-3)]GlcNAc; details: glycan notation: IUPAC condensed, linker removed
Outline: as §1

Gal(a1-6)Glc = details: glycan notation: IUPAC condensed, linker removed
Outline: as §1

Gal(b1-3)Gal(b1-4)GlcNAc = details: glycan notation: IUPAC condensed, linker removed
Outline: as §1

Gal(b1-3)GlcNAc = details: glycan notation: IUPAC condensed, linker removed
Outline: as §1

[3] = molecular target: Gal(b1-3)GlcNAc(b1-2)Man(a1-3)[Gal(b1-3)GlcNAc(b1-2)Man(a1-6)]Man(b1-4)GlcNAc(b1-4)GlcNAc; details: glycan notation: IUPAC condensed, linker removed
Outline: as §1

[4] = molecular target: Gal(b1-3)GlcNAc(b1-3)Gal(b1-4)Glc; details: glycan notation: IUPAC condensed, linker removed
Outline: as §1

[5] = molecular target: Gal(b1-3)[Fuc(a1-4)]GlcNAc; details: glycan notation: IUPAC condensed, linker removed
Outline: as §1

[6] = molecular target: Gal(b1-3)[Fuc(a1-4)]GlcNAc(b1-3)Gal(b1-4)[Fuc(a1-3)]GlcNAc; details: glycan notation: IUPAC condensed, linker removed
Outline: as §1

[7] = molecular target: Gal(b1-4)GlcNAc(b1-3)[Gal(b1-4)GlcNAc(b1-6)]Gal(b1-4)GlcNAc; details: glycan notation: IUPAC condensed, linker removed
Outline: as §1

Gal6S(b1-4)Glc = details: glycan notation: IUPAC condensed, linker removed
Outline: as §1

[8] = molecular target: GlcNAc(b1-3)[GlcNAc(b1-6)]GalNAc; details: glycan notation: IUPAC condensed, linker removed
Outline: as §1

[9] = molecular target: GlcNAc(b1-4)GlcNAc(b1-4)GlcNAc; details: glycan notation: IUPAC condensed, linker removed
Outline: as §1

[10] = molecular target: GlcNAc(b1-4)GlcNAc(b1-4)GlcNAc(b1-4)GlcNAc(b1-4)GlcNAc(b1-4)GlcNAc; details: glycan notation: IUPAC condensed, linker removed
Outline: as §1

[11] = molecular target: Man(a1-2)Man(a1-2)Man(a1-3)Man; details: glycan notation: IUPAC condensed, linker removed
Outline: as §1

[12] = molecular target: Man(a1-2)Man(a1-2)Man(a1-6)[Man(a1-3)]Man; details: glycan notation: IUPAC condensed, linker removed
Outline: as §1

[13] = molecular target: Man(a1-2)Man(a1-3)[Man(a1-2)Man(a1-6)]Man; details: glycan notation: IUPAC condensed, linker removed
Outline: as §1

[14] = molecular target: Man(a1-2)Man(a1-3)[Man(a1-6)]Man(a1-6)[Man(a1-2)Man(a1-3)]Man(b1-4)GlcNAc(b1-4)GlcNAc; details: glycan notation: IUPAC condensed, linker removed
Outline: as §1

[15] = molecular target: Man(a1-2)Man(a1-6)[Man(a1-3)]Man(a1-6)[Man(a1-2)Man(a1-2)Man(a1-3)]Man(b1-4)GlcNAc(b1-4)GlcNAc; details: glycan notation: IUPAC condensed, linker removed
Outline: as §1

[16] = molecular target: Man(a1-3)[Man(a1-6)]Man(a1-6)[Man(a1-2)Man(a1-3)]Man(b1-4)GlcNAc(b1-4)GlcNAc; details: glycan notation: IUPAC condensed, linker removed
Outline: as §1

Neu5Ac(a2-3)Gal = details: glycan notation: IUPAC condensed, linker removed
Outline: as §1

[17] = molecular target: Neu5Ac(a2-3)Gal(b1-3)[Fuc(a1-4)]GlcNAc(b1-3)Gal(b1-4)[Fuc(a1-3)]GlcNAc; details: glycan notation: IUPAC condensed, linker removed
Outline: as §1

[18] = molecular target: Neu5Ac(a2-3)[GalNAc(b1-4)]Gal(b1-4)Glc; details: glycan notation: IUPAC condensed, linker removed
Outline: as §1

[19] = molecular target: Neu5Ac(a2-3)[Neu5Ac(a2-6)]GalNAc; details: glycan notation: IUPAC condensed, linker removed
Outline: as §1

[20] = molecular target: Neu5Ac(a2-8)Neu5Ac(a2-3)[GalNAc(b1-4)]Gal(b1-4)Glc; details: glycan notation: IUPAC condensed, linker removed
Outline: as §1

[21] = molecular target: Neu5Ac(b2-6)Gal(b1-4)GlcNAc; details: glycan notation: IUPAC condensed, linker removed
Outline: as §1

Gal(a1-2)Gal = details: glycan notation: IUPAC condensed, linker removed; mutation: F355A
Outline: as §1

Gal(a1-3)Gal(b1-4)Glc = details: glycan notation: IUPAC condensed, linker removed; mutation: F355A
Outline: as §1

Gal(a1-3)GalNAc = details: glycan notation: IUPAC condensed, linker removed; mutation: F355A
Outline: as §1

[22] = molecular target: Gal(b1-4)GlcNAc(b1-2)Man(a1-3)[Gal(b1-4)GlcNAc(b1-2)Man(a1-6)]Man(b1-4)GlcNAc(b1-4)GlcNAc; details: glycan notation: IUPAC condensed, linker removed; mutation: F355A
Outline: as §1

[23] = molecular target: GalNAc(b1-3)Gal(a1-4)Gal(b1-4)GlcNAc; details: glycan notation: IUPAC condensed, linker removed; mutation: F355A
Outline: as §1

[24] = molecular target: GlcNAc(a1-6)Gal(b1-4)GlcNAc; details: glycan notation: IUPAC condensed, linker removed; mutation: F355A
Outline: as §1

[25] = molecular target: GlcNAc(b1-4)Gal(b1-4)GlcNAc; details: glycan notation: IUPAC condensed, linker removed; mutation: F355A
Outline: as §1

[26] = molecular target: GlcNAc(b1-4)GlcNAc(b1-4)GlcNAc(b1-4)GlcNAc(b1-4)GlcNAc; details: glycan notation: IUPAC condensed, linker removed; mutation: F355A
Outline: as §1

Kdn(a2-3)Gal(b1-4)GlcNAc = details: glycan notation: IUPAC condensed, linker removed; mutation: F355A
Outline: as §1

[27] = molecular target: Man(a1-2)Man(a1-3)[Man(a1-2)Man(a1-6)]Man(a1-6)[Man(a1-2)Man(a1-2)Man(a1-3)]Man; details: glycan notation: IUPAC condensed, linker removed; mutation: F355A
Outline: as §1

[28] = molecular target: Man(a1-3)[Man(a1-6)]Man(a1-6)[Man(a1-3)]Man; details: glycan notation: IUPAC condensed, linker removed; mutation: F355A
Outline: as §1

[29] = molecular target: Man(a1-3)[Man(a1-6)]Man(a1-6)[Man(a1-3)]Man(b1-4)GlcNAc(b1-4)GlcNAc; details: glycan notation: IUPAC condensed, linker removed; mutation: F355A
Outline: as §1

[30] = molecular target: Neu5Ac(a2-6)Gal(b1-4)GlcNAc(b1-2)Man(a1-6)[Gal(b1-4)GlcNAc(b1-2)Man(a1-3)]Man(b1-4)GlcNAc(b1-4)GlcNAc; details: glycan notation: IUPAC condensed, linker removed; mutation: F355A
Outline: as §1

[31] = molecular target: Neu5Gc(a2-3)Gal(b1-4)[Fuc(a1-3)]GlcNAc; details: glycan notation: IUPAC condensed, linker removed; mutation: F355A
Outline: as §1

B1: Surfactant Protein D (Human); Neck + Carbohydrate Recognition Domain (NCRD) (Homo sapiens) (protein)
chain: MLLFLLSALVLLTQPLGYLEAEMKTYSHRTMPSACTLVMCSSVESGLPGRDRDGREGPRGEKGDPGLPGAAGQAGMPGQAGPVGPKGDNGSVGEPGPKGDTGPSGPPGPPGVPGPAGREGALGKQGNIGPQGKPGPKGEAGPKGEVGAPGMQGSAGARGLAGPKGERGVPGERGVPGNTGAAGSAGAMGPQGSPGARGPPGLKGDKGIPGDKGAKGESGLPDVASLRQQVEALQGQVQHLQAAFSQYKKVELFPNGQSVGEKIFKTAQFVKPFTEAQLLCTQAGGQLASPRSAAENAALQQLVVAKNEAAFLSMTDSKTEGKFTYPTGESLVYSNWAPGEPNDDGGSEDCVEIFTNGKWNDRACGEKRLVVCEF
B1 was tested, and the “glycan array binding signal (z-score)” value [1] was -0.257, the “glycan array binding signal (z-score)” value [2] was -0.273 and the “glycan array binding signal (z-score)” value (Gal(a1-6)Glc) was -0.083. For the same binder, the “glycan array binding signal (z-score)” value (Gal(b1-3)Gal(b1-4)GlcNAc) was -0.274, the “glycan array binding signal (z-score)” value (Gal(b1-3)GlcNAc) was -0.263 and the “glycan array binding signal (z-score)” value [3] was -0.275. For the same binder, the “glycan array binding signal (z-score)” value [4] was -0.271, the “glycan array binding signal (z-score)” value [5] was -0.233 and the “glycan array binding signal (z-score)” value [6] was -0.053. The “glycan array binding signal (z-score)” value [7] was -0.29, the “glycan array binding signal (z-score)” value (Gal6S(b1-4)Glc) was -0.216 and the “glycan array binding signal (z-score)” value [8] was -0.258. The “glycan array binding signal (z-score)” value [9] was -0.24, the “glycan array binding signal (z-score)” value [10] was 0.127 and the “glycan array binding signal (z-score)” value [11] was 6.02. The “glycan array binding signal (z-score)” value [12] was 5.46, the “glycan array binding signal (z-score)” value [13] was 4.89 and the “glycan array binding signal (z-score)” value [14] was 6.78. The “glycan array binding signal (z-score)” value [15] was 5.33, the “glycan array binding signal (z-score)” value [16] was 4.68 and the “glycan array binding signal (z-score)” value (Neu5Ac(a2-3)Gal) was -0.243. The “glycan array binding signal (z-score)” value [17] was 0.1, the “glycan array binding signal (z-score)” value [18] was -0.277 and the “glycan array binding signal (z-score)” value [19] was -0.296. The “glycan array binding signal (z-score)” value [20] was -0.238 and the “glycan array binding signal (z-score)” value [21] was -0.288.

B2: Surfactant Protein D (Human); Neck + Carbohydrate Recognition Domain (NCRD) (Homo sapiens) (protein)
chain: MLLFLLSALVLLTQPLGYLEAEMKTYSHRTMPSACTLVMCSSVESGLPGRDRDGREGPRGEKGDPGLPGAAGQAGMPGQAGPVGPKGDNGSVGEPGPKGDTGPSGPPGPPGVPGPAGREGALGKQGNIGPQGKPGPKGEAGPKGEVGAPGMQGSAGARGLAGPKGERGVPGERGVPGNTGAAGSAGAMGPQGSPGARGPPGLKGDKGIPGDKGAKGESGLPDVASLRQQVEALQGQVQHLQAAFSQYKKVELFPNGQSVGEKIFKTAQFVKPFTEAQLLCTQAGGQLASPRSAAENAALQQLVVAKNEAAFLSMTDSKTEGKFTYPTGESLVYSNWAPGEPNDDGGSEDCVEIFTNGKWNDRACGEKRLVVCEA
For B2, the “glycan array binding signal (z-score)” value (Gal(a1-2)Gal) was -0.16, the “glycan array binding signal (z-score)” value (Gal(a1-3)Gal(b1-4)Glc) was -0.099 and the “glycan array binding signal (z-score)” value (Gal(a1-3)GalNAc) was -0.129. The “glycan array binding signal (z-score)” value [22] was -0.104, the “glycan array binding signal (z-score)” value [23] was -0.138 and the “glycan array binding signal (z-score)” value [24] was -0.164. For the same binder, the “glycan array binding signal (z-score)” value [25] was -0.146, the “glycan array binding signal (z-score)” value ([9]; mutation: F355A) was -0.155 and the “glycan array binding signal (z-score)” value [26] was -0.122. For the same binder, the “glycan array binding signal (z-score)” value (Kdn(a2-3)Gal(b1-4)GlcNAc) was -0.072, the “glycan array binding signal (z-score)” value ([12]; mutation: F355A) was 2.74 and the “glycan array binding signal (z-score)” value ([13]; mutation: F355A) was 4.68. The “glycan array binding signal (z-score)” value [27] was 15, the “glycan array binding signal (z-score)” value ([15]; mutation: F355A) was 1.59 and the “glycan array binding signal (z-score)” value ([16]; mutation: F355A) was 2.15. The “glycan array binding signal (z-score)” value [28] was 5.56, the “glycan array binding signal (z-score)” value [29] was 2.12 and the “glycan array binding signal (z-score)” value [30] was -0.15. The “glycan array binding signal (z-score)” value [31] was -0.145.
